Source: PubChem BioAssay (National Center for Advancing Translational Sciences (NCATS))
Most compounds without a hit are left out; they make up all but 2.2% or so of the library.
TDP43 rescue: qHTS of TDP-43 Inhibitors | TDP-43 expressing yeast growth rescue, BacTiter-Glo, 24 h | Potency, µM (doses to about 46.1 µM), hits mostly activators | hit rate 1.8% among 410,000 | AID 652104, 2013; also: nearly all actives have a fitted effect of over 50% in size
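Luminescence from BacTiter-Glo reports growth of TDP-43-expressing yeast after 24 hr at 30 deg C with compound. Cells were raffinose-pregrown to mid-log, then seeded in galactose medium at OD600=0.02.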
aSyn rescue: qHTS of alpha-syn Inhibitors; Yeast expressing alpha-synuclein, growth rescue, BacTiter-Glo, 24 h; Potency, µM (titrated, usually from 46.1 µM), actives largely listed as activators; hit rate 0.14% among 370,000; AID 652106, 2013; also: nearly all actives have a fitted effect of over 65% in size
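Screening used galactose-induced yeast with toxic alpha-synuclein levels, exposed to compound for 24 hr at 30 deg C. Cell growth, read with BacTiter-Glo luminescence, gave the measured signal.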
Mito fusion act: qHTS Assay for Small Molecule Inhibitors of Mitochondrial Division or Activators of Mitochondrial Fusion. hit rate 0.23% among 320,000. S. cerevisiae fusion-defective mutant growth rescue, CellTiterGlo 48 h. Potency, µM (doses to about 46.1 µM), usual class: activators. AID 485298, 2010; also: nearly all actives have a fitted effect of over 45% in size
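Luminescent cell viability in 1536-well qHTS format served as the measure of rescued growth in ts fusion-mutant S. cerevisiae cultured on non-fermentable YPEG for 48 hours at 37C.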
Abeta yeast res: qHTS for compounds that reverse cellular toxicity of Amyloid beta (A-beta) peptide in yeast: Primary Screen; yeast expressing A-beta42, growth rescue, OD600, 48 h; response scale: 0% DMSO, 100% iron-clioquinol control; Potency, µM (top dose mostly 46.1 µM), usual class: activators; hit rate 0.063% among 410,000; also: nearly all actives have a fitted effect of over 55% in size
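Yeast A-beta toxicity model in growth medium with pinned compounds, 48 h at 30 C; growth read as absorbance at 600 nm. Normalized to FeCl3/clioquinol equimolar mix (positive) and DMSO (negative).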
FUS suppressor: qHTS for Suppressors of FUS Proteinopathy: Primary screen using FUS-linked yeast assay | S. cerevisiae FUS-expressing, growth rescue, OD600, 24 h | Potency, µM (highest dose often 76.6 µM), actives largely listed as activators | hit rate 0.24% among 390,000; also: nearly all actives have a fitted effect of over 55% in size
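Read-out: OD at 600 nm after 24hr at 30C, reporting rescue of FUS-induced yeast toxicity. Cells at OD 0.005 in galactose (2%) minimal medium; compounds tested in a dilution series; CP55940 titration from 92uM final as control.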
Each line names hits and unclear results; the compound was inactive in the other large screens; ! = a repeat was not active. Calls follow the shape of the dose curve; as a rule, active = well fitted curve in the direction sought with a large enough effect; inconclusive = small, poorly fitted or top-dose-only effect, or another doubt; inactive = no such curve, though single readings can be large; an effect the other way counts as inactive or inconclusive.

CN(C)S(=O)(=O)c1cccc(NC(=S)NNC(=O)c2cc3ccccc3cc2O)c1	Abeta yeast res inconclusive
C=CCNC(=S)N/N=C/c1cn(C)c2ccccc12	TDP43 rescue 20µM, Abeta yeast res inconclusive
CN(C(=O)COc1ccc(Cl)cc1Br)C1CCCCC1	TDP43 rescue 17.8µM
Cc1ccc(-n2nc3c(c2NC(=O)c2ccco2)CS(=O)C3)cc1 (stereo not given)	none
CCOc1ccc(C(=O)Nc2ccccc2C#N)cc1[N+](=O)[O-]	none
CCOC(=O)c1c(-c2ccc(-c3ccccc3)cc2)csc1NC(=O)CCN1CCOCC1	TDP43 rescue 14µM, Mito fusion act 10µM, FUS suppressor inconclusive
COC(=O)C1CN(Cc2ccccc2)CCS(=O)(=O)N1Cc1cn(Cc2ccc(F)cc2)nn1 (stereo not given)	none (no result: TDP43 rescue, aSyn rescue, Mito fusion act, Abeta yeast res)
O=C(O)CCC(=O)NNC(=O)CCC1CCCCC1	none
CCOc1ccccc1N1CCN(C(=O)c2cc3ccccc3cc2OC)CC1	TDP43 rescue 14µM
CCN1C(=O)[C@@H]2[C@@H](c3ccc(-c4ccc(OC)cc4)cc3)N3CCC[C@@]3(C(=O)OC)[C@@H]2C1=O	none
CCOC(=O)C1=CN(Cc2cccc(F)c2)S(=O)(=O)NC1c1ccc(Br)cc1F (stereo not given)	TDP43 rescue 16µM (no result: Mito fusion act)
Oc1ccc(-c2csc(Nc3ccccn3)n2)c(O)c1	TDP43 rescue 20µM
NNC(=O)c1cc2c(s1)CCCCCC2	none
O=S(=O)(c1ccc(F)cc1)N1CN(Cc2ccco2)c2nc3ccccc3nc21	FUS suppressor 16µM
CCc1ccc(OCC(=O)Nc2ccc3c(c2)COC3=O)cc1	TDP43 rescue 13µM
Cc1nn2c(-c3ccccc3)nnc2c2ccccc12	TDP43 rescue 18µM, aSyn rescue inconclusive
COc1ccc2nc(Cl)cc(Cl)c2c1	none
COc1ccc(N2CCN(C(=O)c3ccc(SC)cc3OC)CC2)cc1	none
COc1cccc(CNC(=O)Cn2c(-c3ccccc3)cc(C(C)=O)c2C)c1	none (no result: TDP43 rescue, aSyn rescue, Mito fusion act, Abeta yeast res)
C[C@@H]1CC[C@]2(C(=O)O[C@@H]3O[C@H](CO)[C@@H](O)[C@H](O)[C@H]3O)CC[C@]3(C)C(=CCC4[C@@]5(C)C[C@@H](O)[C@H](O)[C@@](C)(C(=O)O[C@@H]6[C@H](O)C[C@@]7(C)C(CC[C@]8(C)C7CC=C7[C@H]9[C@](C(=O)O[C@@H]%10O[C@H](CO)[C@@H](O)[C@H](O)[C@H]%10O)(CC[C@@H](C)[C@@]9(C)O)CC[C@]78C)[C@@]6(CO)C(=O)O)C5CC[C@]43C)[C@@H]2[C@]1(C)O (stereo not given in full)	FUS suppressor 13µM (no result: Mito fusion act)
COc1ccccc1CCNC(=O)Cc1c(C)c2cc3c(C)coc3cc2oc1=O	none (no result: aSyn rescue, Mito fusion act)
O=S1(=O)c2c(cccc2N2CC[C@@H](O)C2)O[C@H]2CCN1C2	none (no result: TDP43 rescue, aSyn rescue, Mito fusion act, Abeta yeast res)
CC1=C(C)CC2C(C1)C(=O)c1ccc(Br)cc1S2(=O)=O (stereo not given)	TDP43 rescue 5µM
COc1ccc(S(=O)(=O)N2CN(Cc3ccco3)c3nc4ccccc4nc32)cc1	FUS suppressor 5.6µM
COC(=O)[C@@]1(Cc2ccc(F)cc2)[C@H]2c3cc(C(=O)N(C)C)n(CC4CC4)c3C[C@H]2CN1C(=O)c1ccccc1	FUS suppressor 25.1µM (no result: Mito fusion act)
O=C(CCCn1c(=O)c2cccn2c2cccnc21)NCCc1ccc(Cl)cc1	TDP43 rescue 22µM!
COc1ccc(Br)cc1/C=C/C(=O)c1ccc(NC(C)=O)cc1	TDP43 rescue 18µM
Cc1cc(C)cc(Nc2nc3ccc(C)cc3n3cnnc23)c1	Mito fusion act inconclusive
C/C(=N\Nc1ccc(C(=O)O)cc1)c1ccc(Cl)s1	none
COc1cccc(NC(=O)CN(C)C(=O)/C=C/c2cn(-c3ccccc3)nc2-c2ccc(OC)c(OC)c2)c1	FUS suppressor 40µM (no result: Mito fusion act)
COc1ccc2nc3cccc(OC)c3nc2c1	TDP43 rescue 22µM, Abeta yeast res inconclusive
N#Cc1cccc(-n2cc(COC(=O)NCCc3ccccc3)nn2)c1	none (no result: TDP43 rescue, aSyn rescue, Mito fusion act, Abeta yeast res)
CCOC(=O)C1=C(O)C(=O)NC(c2ccccc2)=C(OC2CCCCC2)C1	Mito fusion act 10µM
COCc1cn(CC[C@@H]2CC[C@@H](NC(=O)Nc3ccc4c(c3)OCO4)[C@@H](CO)O2)nn1	none (no result: Mito fusion act)
COc1ccc(S(=O)(=O)N2CCN(C(=O)c3ccco3)CC2)c(C)c1C	TDP43 rescue 22µM
Cc1ccc2oc(=O)n(Cc3ccc(OC(C)C)cc3)c2c1	TDP43 rescue inconclusive
